Legend:
[1] = molecular target: RNA polymerase II-associated factor 1 homolog (UniProt Q8N7H5); assay: cross-link between two proteins; cross-linking mass spectrometry
[2] = molecular target: Transcription elongation factor SPT6 (UniProt Q7KZ85); assay: cross-link between two proteins; affinity purification or IP with mass spectrometry; cross-linking mass spectrometry

| Substance | listed as a hit [1] | listed as a hit [2] |
| --- | --- | --- |
| Transcription elongation factor SPT6, Q7KZ85 | yes | – |
| DNA-directed RNA polymerase II subunit RPB1, P24928 | – | yes |
